Results filed as inconclusive are left out. Active and inactive are the calls of the source. Unless noted, calls come from the whole dose curve; as a rule, active = well fitted inhibition curve with a large enough effect; inconclusive = small, poorly fitted or top-dose-only effect; inactive = no such curve, though single readings can be large or run the other way.
Legend:
[1] = qHTS profiling of the MIPE4 collection as inhibitors of Plasmodium falciparum (3D7) proliferation (AID 743344; call rule not given here;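 note: scaled between DMSO vehicle wells and 0.29 µM artemisinin as full inhibition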); settings: P. falciparum 3D7 in erythrocytes, SYBR Green DNA fluorescence, 72 h; at 28.5 µM unless noted
How it was run: (§1)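 Parasite DNA was quantified by SYBR Green I fluorescence (ex 485, em 535 nm) after overnight lysis in saponin/Triton buffer at room temperature. Cultures at 0.3% parasitemia and 2.5% hematocrit were first exposed to compound for 72 h at 37 C; signals were normalised to artemisinin (0.29 uM) and vehicle wells.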

[2] = qHTS profiling of the MIPE4 collection as inhibitors of Plasmodium falciparum (DD2) proliferation (AID 743345; call rule not given here); settings: P. falciparum Dd2 in erythrocytes, SYBR Green DNA, 72 h; at 28.5 µM unless noted
How it was run: as §1

[3] = qHTS profiling of the MIPE4 collection as inhibitors of Plasmodium falciparum (DD2) proliferation (Rep 2) (AID 743346; call rule not given here); settings: P. falciparum Dd2 in erythrocytes, SYBR Green DNA, 72 h; at 28.5 µM unless noted
How it was run: as §1

[4] = qHTS profiling of the MIPE4 collection as inhibitors of Plasmodium falciparum (HB3) proliferation (AID 743347; call rule not given here;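 note: plate controls were DMSO vehicle wells for no effect and artemisinin wells for full effect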); settings: P. falciparum HB3 in erythrocytes, SYBR Green DNA, 72 h; at 28.5 µM unless noted
How it was run: as §1

[5] = High-throughput drug toxicity screening in the BPDCN cell line Gen2.2 (AID 1224824; call rule not given here;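 note: cells exposed to compounds for 48 h before reading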); settings: Gen2.2 BPDCN cells; at 45.8 µM (top of the series) unless noted
How it was run: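 CellTiter-Glo luminescence read after 48 h compound exposure at 37 C defines viability; percent activity set with DMSO as 100% and bortezomib (9.2 uM final) as 0%. 500 exponentially growing cells per well, RPMI plus 10% FBS.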

[6] = High-throughput drug toxicity screening in the BPDCN cell line Cal-1 (AID 1224825; call rule not given here); settings: Cal-1 BPDCN cell viability, qHTS; at 45.8 µM (top of the series) unless noted
How it was run: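 Viability of the BPDCN line Cal-1 is measured as ATP-based luminescence (CellTiter-Glo) following 48 h incubation with compounds. Percent activity uses DMSO-treated wells as 100% and 9.2 uM bortezomib as 0%.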

[7] = qHTS assay for measurement of the activity of small molecule inhibitors on Zika virus induced Caspase-3 activity in human iPSC derived neural progenitor cells (hNPCs) (AID 1224857); note: % of control where 0% means no effect; nearly all actives have a fitted effect of over 65% in size
How it was run: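 Human iPSC-derived neural progenitor cells pretreated 1 hr with compounds, then infected with Zika virus (2 FFU/cell) for 6 hours at 37 C. Caspase-3/7 measured by Caspase-Glo luminescence; % inhibition calculated from induction scaled to uninfected (0%) and infected (100%) wells.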

[8] = qHTS assay for measurement of the activity of small molecule inhibitors on Zika virus induced Caspase-3 activity in human astrocytoma cells (AID 1224859);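 note: plate controls were ZIKV-infected untreated cells for no effect and uninfected cells for full effect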
How it was run: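 SNB-19 astrocytoma cells, 250/well, pretreated 1 h with compounds, then Zika virus at 2 FFU/cell for 6 h at 37 C; Caspase-Glo 3/7 luminescence after 30 min; percent inhibition normalised to uninfected and infected controls.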

[9] = qHTS Screen of the MIPE 4.0 Collection Against Ewings Sarcoma (RDES) (AID 1259252); note: nearly all actives have a fitted effect of over 35% in size; note: potency is the fitted concentration of half-maximal effect
How it was run: (§2)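 Measured: ATP luminescence (CellTiter-Glo) 10 min after reagent addition, following 48 h drug treatment. Relative luciferase units converted to percent activity, with no-cell wells as full and DMSO wells as zero inhibition.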

[10] = qHTS Screen of the MIPE 4.0 Collection Against Ewings Sarcoma (TC71) (AID 1259253); note: nearly all actives have a fitted effect of over 40% in size; note: potency is the fitted concentration of half-maximal effect
How it was run: as §2

[11] = qHTS Screen of the MIPE 4.0 Collection Against Ewings Sarcoma (EW8) (AID 1259255); note: nearly all actives have a fitted effect of over 35% in size; note: potency is the fitted concentration of half-maximal effect;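 for viability: 100% = DMSO-treated cells and 0% = medium-only wells without cells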
How it was run: as §2

[12] = qHTS Screen of the MIPE 4.0 Collection Against Ewings Sarcoma (TC32) (AID 1259256); note: nearly all actives have a fitted effect of over 45% in size; note: potency is the fitted concentration of half-maximal effect
How it was run: as §2

Compound | parasite growth, % of DMSO control [1] [%] | parasite growth remaining, % of DMSO control (lower = more inhibition) [2] [%] | parasite growth, % of control (lower = inhibition) [3] [%] | growth, % of control [4] [%] | cell viability, % of control (lower = more cytotoxic) [5] [%] | viability (% of control) [6] [%] | Potency [7] | Potency [8] | Potency [9] | Potency [10] | Potency [11] | Potency [12]
C#CCC(Cc1cnc2nc(N)nc(N)c2n1)c1ccc(C(=O)N[C@@H](CCC(=O)O)C(=O)O)cc1 (some centres undefined) | 21.7 | 8.51 | 9.31 | 18 | 51.7 | 36.9 | inactive | inactive | 37.2 nM (active) | 37.2 nM (active) | 37.2 nM (active) | 33.2 nM (active)
O=c1[nH]c(=O)n([C@H]2C[C@@H](O)[C@@H](CO)O2)cc1F | – | 79.8 | 58.8 | 138 | 74.8 | 19.4 | inactive | inactive | 59 nM (active) | 93.5 nM (active) | 59 nM (active) | 59 nM (active)
NC[C@H]1O[C@H](O[C@H]2[C@@H](O)[C@@H](O[C@H]3O[C@H](CO)[C@@H](O)[C@H](N)[C@@H]3O)[C@H](N)C[C@@H]2N)[C@H](N)C[C@H]1O | – | – | 78 | – | 200 | 123 | inactive | inactive | inactive | inactive | inactive | inactive
C[C@@H]1C(=O)O[C@H]2CC34[C@H]5C[C@@H](C(C)(C)C)C36[C@H](OC(=O)[C@@H]6O)O[C@@]4(C(=O)O5)[C@]21O (some centres undefined) | – | 97.7 | – | – | 129 | 69 | inactive | inactive | inactive | inactive | inactive | inactive
CCCCCCCCc1ccc(CCC(N)(CO)CO)cc1 | – | 14.6 | 24.2 | 4.09 | 4.54 | 3.28 | inactive | inactive | 23500 nM (active) | 20900 nM (active) | 20900 nM (active) | 18700 nM (active)
CC(C)C[C@H](NC(=O)CNC(=O)c1cc(Cl)ccc1Cl)B1OC(=O)CC(CC(=O)O)(C(=O)O)O1 (some centres undefined) | – | – | 7.43 | 8.02 | 4.85 | 3.61 | inactive | inactive | 235 nM (active) | 235 nM (active) | 118 nM (active) | 332 nM (active)
C[C@H]1O[C@H](O[C@H]2[C@H](O)[C@@H](O)[C@@H](O[C@H]3[C@H](O)[C@@H](O)C(O)O[C@H]3CO)O[C@H]2CO)[C@H](O)[C@@H](O)[C@H]1N[C@H]1C=C(CO)[C@@H](O)[C@H](O)[C@@H]1O (some centres undefined) | – | – | 88.4 | 103 | 193 | 134 | inactive | inactive | inactive | inactive | inactive | inactive
CCCCCN=C(N)NN=Cc1c[nH]c2ccc(OC)cc12 | – | 7.01 | 22.5 | 6.26 | 38.7 | 11.8 | inactive | inactive | 6620 nM (active) | 10500 nM (active) | 6620 nM (active) | 4180 nM (active)
O=c1c(O)c(-c2ccc(O)c(O)c2)oc2cc(O)ccc12 | – | 8.33 | 14.7 | 8.07 | 9.57 | 2.16 | inactive | inactive | 14800 nM (active) | 18700 nM (active) | 16600 nM (active) | 20900 nM (active)
Cn1cc(-c2ccc3ncc(Cc4ccc5ncccc5c4)n3n2)cn1 | – | 60.3 | 33.6 | 13.9 | 45.5 | 35.3 | inactive | inactive | inactive | inactive | inactive | inactive
O=C(O)c1ccc(Nc2ncc3c(n2)-c2ccc(Cl)cc2C(c2c(F)cccc2F)=NC3)cc1 | – | 82.8 | 44 | 52.9 | 41.7 | 18.2 | inactive | inactive | 1050 nM (active) | 833 nM (active) | 296 nM (active) | 590 nM (active)
Nc1nc(=O)n([C@H]2C[C@H](O)[C@@H](CO)O2)cc1F | – | 95.7 | 85.7 | 107 | 190 | 35.3 | inactive | inactive | 46.9 nM (active) | 93.5 nM (active) | 66.2 nM (active) | 29.6 nM (active)
CC(C)(O)CC[C@@H](O)[C@](C)(O)[C@H]1CC[C@@]2(O)C3=CC(=O)[C@@H]4C[C@@H](O)[C@@H](O)C[C@]4(C)[C@@H]3CC[C@]12C | – | 110 | 122 | – | 104 | 104 | inactive | inactive | inactive | inactive | inactive | inactive
C[C@H](NCc1ccc(OCc2cccc(F)c2)cc1)C(N)=O | 8.15 | – | 12.8 | 3.17 | 13.6 | 4.81 | inactive | inactive | 14800 nM (active) | 14800 nM (active) | 8330 nM (active) | 14800 nM (active)
CC(C)Oc1ccc(C(=O)N[C@H](CNC(=O)CN(C)C)Cc2ccc(-c3cn4cccc([C@H](C)O)c4n3)cc2)cc1Cl | 5.62 | – | 12.6 | 5.09 | 61.2 | 18.5 | inactive | inactive | 235 nM (active) | 372 nM (active) | 235 nM (active) | 4.2 nM (active)

Reference: PubChem BioAssay (NCATS)
